Laboratory results from PubChem BioAssay AID488969 (Vanderbilt High Throughput Screening Facility, 2010).
The full ranking holds about 110,000 compounds; the median of “z-score” is about -0.1, and the highest 2% start at about 2. The list comes from a sample in which the highest values are over-represented; it also holds similar structures and randomly drawn compounds. Active and inactive are the calls of the source.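 Rule for the calls: active = z-score in the third read window above 3 or below -3; inactive = the rest.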

Molecular target: Metabotropic glutamate receptor 8 (Rattus norvegicus) (UniProt P70579)
Experiment: rat mGluR8 modulators via GIRK flux, primary screen, cell-based, thallium flux, HTS (AID 488969)
Settings: HEK293 rat mGluR8, GIRK (G protein-gated inwardly rectifying potassium channel) thallium flux, FluoZin2; at 10 µM; stronger effect = higher value; submaximal glutamate (EC20) added with thallium

Metabotropic glutamate receptor 8 (Rattus norvegicus), sequence (P70579 whole entry, looked up): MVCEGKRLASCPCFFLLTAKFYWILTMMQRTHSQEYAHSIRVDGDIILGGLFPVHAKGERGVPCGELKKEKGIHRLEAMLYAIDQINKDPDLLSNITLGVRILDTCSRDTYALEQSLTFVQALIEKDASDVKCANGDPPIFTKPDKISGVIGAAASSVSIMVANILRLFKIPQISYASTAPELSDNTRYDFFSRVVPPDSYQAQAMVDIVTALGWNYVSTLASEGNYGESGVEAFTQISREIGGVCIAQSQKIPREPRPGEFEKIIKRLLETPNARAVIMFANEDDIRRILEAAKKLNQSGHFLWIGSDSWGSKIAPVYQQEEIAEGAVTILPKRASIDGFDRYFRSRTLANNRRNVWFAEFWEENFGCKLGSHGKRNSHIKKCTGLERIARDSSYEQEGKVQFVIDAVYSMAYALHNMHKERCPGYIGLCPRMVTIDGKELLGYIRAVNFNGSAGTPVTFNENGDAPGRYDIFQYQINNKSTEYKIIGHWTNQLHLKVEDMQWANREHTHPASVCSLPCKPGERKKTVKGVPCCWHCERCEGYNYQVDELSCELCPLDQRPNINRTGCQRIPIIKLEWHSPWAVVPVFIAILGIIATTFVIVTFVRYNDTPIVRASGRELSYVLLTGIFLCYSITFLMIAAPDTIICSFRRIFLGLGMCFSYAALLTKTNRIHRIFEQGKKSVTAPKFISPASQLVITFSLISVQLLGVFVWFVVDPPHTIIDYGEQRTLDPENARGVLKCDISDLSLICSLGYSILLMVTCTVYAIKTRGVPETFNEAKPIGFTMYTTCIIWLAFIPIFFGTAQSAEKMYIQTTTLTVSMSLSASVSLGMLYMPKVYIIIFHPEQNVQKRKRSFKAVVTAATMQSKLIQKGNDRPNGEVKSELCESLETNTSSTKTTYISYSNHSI

| Compound | z-score |
| --- | --- |
| COc1ccccc1Nc1nc(N)nc(CN2CCC(Cc3ccccc3)CC2)n1 | 0.165 |
| O=C(NCc1nc2ccccc2[nH]1)c1cccc(S(=O)(=O)N2CCOCC2)c1 | 0.567 |
| CCCN1C2=NCCCN2c2ccccc21 | 0.397 |
| Oc1[nH]c2ccccc2c1N=Nc1ccc(F)cc1 | -0.405 |
| Cc1cc(C)c2cc(C)c3nnc(SCC(=O)NCc4ccc5c(c4)OCO5)n3c2c1 | -0.513 |
| CCOC(=O)CCC(=O)N1CCOCCOCCN(C(=O)CCC(=O)OCC)CCOCC1 | -0.107 |
| Cc1ccc(C(=O)CCC(=O)Nc2cccnc2)cc1C | -0.25 |
| Cc1ccc(C)c(Cn2nnc3c(=O)[nH]c(C4CCCN(C(=O)C5CCCCC5)C4)nc32)c1 (stereo not given) | -0.651 |
| COc1ccc(NC(=S)Nc2cccc3cnccc23)cc1 | -0.198 |
| C/C(CC(=O)NCC(C)C)=N\NC(=O)COc1cc(C)c(Br)cc1Br | 5.36 (active) |
| O=[N+]([O-])c1cc(Cl)cc(C2=NCCN2)c1 | 0.173 |
| CCOCCCNC(=O)Cc1c(C(=O)O)[nH]c2ccc(Cl)cc12 | 0.12 |
| CCOC1CC(C)(C)NC(=S)N1 (stereo not given) | -0.234 |
| Cn1ncc2c(NCc3ccccc3)ncnc21 | -0.129 |
| N#Cc1c(NC(=S)NC(=O)c2ccccc2)sc2c1CCC2 | 0.849 |
| Cc1ccc(-n2nnnc2-c2ccco2)cc1 | -0.111 |
| CCCn1c(-c2ccc(F)cc2)cnc1SCC(=O)O | -0.678 |
| Cn1c(-c2ccc(C(C)(C)C)cc2)n[nH]c1=S | 1.92 |
| COc1ccc(NC(=S)Nc2ccc(S(=O)(=O)N3CCOCC3)cc2)c(OC)c1 | 0.108 |
| CC(=O)Nc1ccc(S(=O)(=O)NCCC(=O)Nc2ccc(C)c(Cl)c2)cc1 | -0.0921 |
| C=CCOn1c(=O)c(-c2cccs2)[n+]([O-])c2ccccc21 | 3.49 (active) |
| CCOC(=O)c1c(NC(=S)Nc2ccc(F)cc2)sc2c1CCC2 | -0.154 |
| COc1ccccc1-c1noc(CCC(=O)Nc2cccc(C)c2)n1 | -0.323 |
| CN(C)CCCNc1oc(-c2ccc(Cl)cc2)nc1C#N | 1.35 |
| CCCCn1c(SCC(=O)N2CCC(C)CC2)nc2ccsc2c1=O | -1.86 |
| CC(C)Cn1cnc2c(c(-c3ccccc3)c(-c3ccccc3)n2Cc2ccco2)c1=N | 3.58 (active) |
| CCN=C1SCC(=O)N1c1ccc(OC)cc1 | -0.307 |
| Cc1ccc(NC(=O)COC(=O)C2CC2C)c(S(=O)(=O)N2CCCCC2)c1 (stereo not given) | 2.07 |

| Compound | z-score |
| --- | --- |
| CCOc1ccc2cc(C(=O)c3ccccc3)c(=O)oc2c1 | -0.201 |
| Cc1cc(C(=O)COc2ncnc3sccc23)c(C)n1C | 2.04 |
| O=C(CSc1nnc(Cc2ccccc2)n1-c1ccc(F)cc1)N1CCOCC1 | 0.477 |
| NC1=NC(=O)/C(=C\c2cccs2)S1 | -0.0766 |
| C=CCNC(=S)NNC(=O)c1ccc(OCCCC)cc1 | -0.162 |
| O=C(OC1CCCCC1=O)c1cccc(S(=O)(=O)NCc2ccccc2)c1 (stereo not given) | -0.182 |
| Cc1ccc(/C=N/n2nnnc2N)cc1[N+](=O)[O-] | 0.159 |
| CCn1c(Cc2ccccc2)nnc1SCC(=O)Nc1ccc(N2CCOCC2)c(Cl)c1 | -0.645 |
| CN(C)CC(O)COc1cccc(OCC(O)CN(C)C)c1 (stereo not given) | -0.132 |
| CCOc1ccc(C(C)=O)cc1N1C(=O)C2C(C1=O)C1C=CC2C12CC2 (stereo not given) | 4.92 (active) |
| Cc1ccc(S(=O)(=O)Nc2ccccc2-c2ccccc2NS(=O)(=O)c2ccc(C)cc2)cc1 | -0.159 |
| CC(=O)Nc1ccc(NC(=O)COC(=O)Cc2cccs2)cc1 | -0.0463 |
| CN(C)c1ccc(C2C3C(=O)NC(=O)C3ON2c2ccc(Cl)cc2)cc1 (stereo not given) | 2.58 |
| CC1CCCCN1c1nnc(NC(=O)c2cc(-c3ccc(Br)cc3)on2)s1 (stereo not given) | -0.71 |
| Cc1ccc(-n2cc(-c3ccc([N+](=O)[O-])cc3)[nH]c2=S)c(C)c1 | 2.99 |
| COc1ccc(Nc2cc(C)nc3ccccc23)cc1 | 2.44 |
| c1ccc(-c2oc3ncnc(NCCN4CCOCC4)c3c2-c2ccccc2)cc1 | -0.115 |
| Cc1nc(NCCc2ccc(S(N)(=O)=O)cc2)c2c3c(sc2n1)CCC3 | -0.34 |
| Cc1cc2n(n1)C(c1cn(-c3ccccc3)nc1C)Nc1ccccc1-2 (stereo not given) | -2.98 |
| CCOC(=O)c1c(-c2ccc(C)o2)csc1NC(=O)CN(C)CC(=O)Nc1ccc(C)cc1 | -0.104 |
| Cc1cc(NC(=O)CSc2nc(C(C)C)nc3sc4c(c23)CCCC4)no1 | -0.493 |
| CN1CCN(C(=O)c2ccc(CS(=O)(=O)c3c(Cl)cccc3Cl)o2)CC1 | 0.504 |
| O=C(CNc1ccccc1)N/N=C/c1ccc([N+](=O)[O-])o1 | -0.389 |
| O=C(Cc1ccccc1)Nc1ccc(N2CCOCC2)cc1N1CCOCC1 | -0.544 |
| COc1cccc(-c2nnc(SCc3nc4ccccc4s3)n2C)c1 | -0.34 |
| COc1ccc(C)cc1C1=Nc2ccccc2C1(C)C | -0.42 |
| COc1cc(C)nc(N(Cc2ccccc2)S(=O)(=O)c2ccccc2)n1 | 2.43 |
